Test results reported in ChEMBL document CHEMBL3988442, “University of Dundee, Small-Polar-MMV Screening Library” (2021).
For some assays here: Results with a measured potency or affinity are listed apart.

Assays:
Set-up in all cases: scale not given: direction of the effect not stated beside the values
[1] = target: Protein translocase subunit SecA (Escherichia coli (strain K12)) (UniProt P10408); assay: Assay to Identify E. coli SecA ATPase Inhibitors; type: functional; conditions: 30 µM
[2] = target: T1, Ubiquitin-activating enzyme e1, putative (Leishmania donovani (strain BPK282A1)) (UniProt E9BSI1); assay: Leishmania donovani Ubiquitin Activating Enzyme (LdE1); type: functional; conditions: 30 µM
T1 sequence (whole entry): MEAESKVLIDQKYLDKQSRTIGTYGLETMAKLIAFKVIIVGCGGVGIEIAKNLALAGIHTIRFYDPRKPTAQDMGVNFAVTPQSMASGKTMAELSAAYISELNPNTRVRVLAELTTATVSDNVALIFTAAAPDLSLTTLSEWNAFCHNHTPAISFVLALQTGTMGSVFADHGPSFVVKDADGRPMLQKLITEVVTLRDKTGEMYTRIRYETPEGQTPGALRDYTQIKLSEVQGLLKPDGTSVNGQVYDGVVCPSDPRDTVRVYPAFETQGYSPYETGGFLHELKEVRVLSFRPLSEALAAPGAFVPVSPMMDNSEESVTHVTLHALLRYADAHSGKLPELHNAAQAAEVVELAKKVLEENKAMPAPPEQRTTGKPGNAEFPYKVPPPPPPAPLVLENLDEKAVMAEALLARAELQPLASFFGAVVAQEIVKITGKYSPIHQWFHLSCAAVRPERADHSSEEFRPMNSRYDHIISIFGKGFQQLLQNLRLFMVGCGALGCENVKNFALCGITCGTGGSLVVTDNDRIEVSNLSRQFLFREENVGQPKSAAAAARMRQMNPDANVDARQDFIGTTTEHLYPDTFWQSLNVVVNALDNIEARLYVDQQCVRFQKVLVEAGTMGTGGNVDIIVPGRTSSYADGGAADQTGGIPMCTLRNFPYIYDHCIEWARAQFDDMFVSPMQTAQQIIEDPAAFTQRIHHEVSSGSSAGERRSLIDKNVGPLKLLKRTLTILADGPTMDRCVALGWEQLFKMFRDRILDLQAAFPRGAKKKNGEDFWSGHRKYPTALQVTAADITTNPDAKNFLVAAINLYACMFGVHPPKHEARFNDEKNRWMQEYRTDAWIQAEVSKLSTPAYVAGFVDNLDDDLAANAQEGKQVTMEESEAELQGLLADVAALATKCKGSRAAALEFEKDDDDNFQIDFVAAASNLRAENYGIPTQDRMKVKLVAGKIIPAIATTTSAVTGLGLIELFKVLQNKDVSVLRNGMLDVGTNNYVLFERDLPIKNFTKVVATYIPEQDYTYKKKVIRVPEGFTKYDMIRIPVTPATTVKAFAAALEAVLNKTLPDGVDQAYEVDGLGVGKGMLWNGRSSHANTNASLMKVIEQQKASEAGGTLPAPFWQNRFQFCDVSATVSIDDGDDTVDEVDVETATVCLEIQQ

[3] = target: AMP-activated protein kinase, AMPK (Homo sapiens) (UniProt P54646+O43741+P54619+Q9UGJ0+Q9Y478+Q13131+Q9UGI9); assay: AMP-dependent Kinase enzyme assay. An in vitro enzyme assay that detects ADP turnover that is directly proportional to AMPK activity. This uses naive AMPK that is activated during the assay with MK-8722; type: functional; conditions: 30 µM
[4] = target: Sialic acid-binding Ig-like lectin 9 (Homo sapiens) (UniProt Q9Y336); assay: Hs-Siglec9 ALPHAscreen SOP 20170721; conditions: 10 µM
[5] = tested on: Trypanosoma cruzi; assay: Trypanosoma cruzi phosphomannomutase and mannose-1-phosphate guanylyltransferase assay; type: functional; conditions: 10 µM
[6] = target: T2, Arginase-2, mitochondrial (Homo sapiens) (UniProt P78540); assay: in vitro enzyme assay to detect the production of urea directly proportional to the activity of Arginase II; type: functional; conditions: 33.3 µM; note: in the data most compounds retested in dose-response had high values
T2 sequence (whole entry): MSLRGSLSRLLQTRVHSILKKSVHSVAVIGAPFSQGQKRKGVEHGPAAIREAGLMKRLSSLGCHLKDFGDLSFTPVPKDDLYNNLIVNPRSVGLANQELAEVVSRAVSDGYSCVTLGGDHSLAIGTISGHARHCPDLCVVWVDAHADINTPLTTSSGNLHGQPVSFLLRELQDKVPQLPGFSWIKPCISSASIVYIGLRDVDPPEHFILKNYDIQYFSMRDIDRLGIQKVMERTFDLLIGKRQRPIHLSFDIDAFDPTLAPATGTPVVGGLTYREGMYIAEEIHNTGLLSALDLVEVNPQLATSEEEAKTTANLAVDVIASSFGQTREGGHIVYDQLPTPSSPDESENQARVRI

[7] = target: T3, Proteasome subunit beta (Trypanosoma cruzi) (UniProt O96673); assay: Trypanosoma cruzi proteasome chymotrypsin-like activity (TcProtChymo) assay.; note: in the data most compounds retested in dose-response had high values; type: functional; conditions: 9.37 µM
T3 sequence (whole entry): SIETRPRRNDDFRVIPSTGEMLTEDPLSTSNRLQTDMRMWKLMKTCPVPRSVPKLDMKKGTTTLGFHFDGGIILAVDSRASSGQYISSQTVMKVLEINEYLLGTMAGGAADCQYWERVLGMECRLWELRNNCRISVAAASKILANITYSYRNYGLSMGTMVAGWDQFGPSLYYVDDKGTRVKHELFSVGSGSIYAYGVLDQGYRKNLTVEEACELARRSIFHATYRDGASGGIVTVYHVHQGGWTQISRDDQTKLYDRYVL

[8] = species on record: Homo sapiens; assay: To identify inhibition of the IFN signalling (Jak-Stat) pathway via expression of an eGFP reporter gene under the control of an IFN-stimulated response element (ISRE) containing MxA promoter.; type: functional; conditions: 30 µM
[9] = target: T4, Tyrosyl-tRNA synthetase, putative (Trypanosoma cruzi (strain CL Brener)) (UniProt Q4DSP6); assay: Trypanosoma cruzi tyrosyl tRNA synthetase (TcYRS) _High Tyrosine SOP; type: functional; conditions: 30 µM; note: in the data most compounds retested in dose-response had high values
T4 sequence (whole entry): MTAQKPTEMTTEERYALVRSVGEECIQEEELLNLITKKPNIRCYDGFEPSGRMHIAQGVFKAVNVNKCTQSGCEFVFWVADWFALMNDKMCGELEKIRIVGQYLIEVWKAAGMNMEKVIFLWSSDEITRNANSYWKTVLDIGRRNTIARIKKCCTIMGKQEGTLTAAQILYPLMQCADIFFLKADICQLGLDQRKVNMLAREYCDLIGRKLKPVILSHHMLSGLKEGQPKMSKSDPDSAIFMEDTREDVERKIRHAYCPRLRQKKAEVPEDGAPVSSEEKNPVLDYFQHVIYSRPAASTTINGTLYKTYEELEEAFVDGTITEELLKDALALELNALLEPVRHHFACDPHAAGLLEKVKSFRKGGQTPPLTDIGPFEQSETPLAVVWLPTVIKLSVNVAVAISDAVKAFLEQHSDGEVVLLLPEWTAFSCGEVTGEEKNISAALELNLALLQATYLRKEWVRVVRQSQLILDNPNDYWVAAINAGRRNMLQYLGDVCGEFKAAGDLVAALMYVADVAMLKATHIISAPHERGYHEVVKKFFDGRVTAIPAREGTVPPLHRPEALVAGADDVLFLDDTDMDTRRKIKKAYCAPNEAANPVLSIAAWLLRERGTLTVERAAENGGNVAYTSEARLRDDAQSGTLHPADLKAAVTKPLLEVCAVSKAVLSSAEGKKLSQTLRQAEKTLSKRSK

[10] = target: T4, Tyrosyl-tRNA synthetase, putative (Trypanosoma cruzi (strain CL Brener)); assay: Trypanosoma cruzi tyrosyl tRNA synthetase (TcYRS) SOP; type: functional; conditions: 30 µM
[11] = target: Chromo domain-containing protein 1 (Saccharomyces cerevisiae (strain ATCC 204508 / S288c) (Baker's yeast)) (UniProt P32657); assay: ScCHD-1 Enzyme Inhibition Assay; type: functional; conditions: 30 µM; note: in the data most compounds retested in dose-response had high values
Chain of Chromo domain-containing protein 1 (Saccharomyces cerevisiae (strain ATCC 204508 / S288c) (Baker's yeast)) (P32657 whole entry, the tested form may be a part): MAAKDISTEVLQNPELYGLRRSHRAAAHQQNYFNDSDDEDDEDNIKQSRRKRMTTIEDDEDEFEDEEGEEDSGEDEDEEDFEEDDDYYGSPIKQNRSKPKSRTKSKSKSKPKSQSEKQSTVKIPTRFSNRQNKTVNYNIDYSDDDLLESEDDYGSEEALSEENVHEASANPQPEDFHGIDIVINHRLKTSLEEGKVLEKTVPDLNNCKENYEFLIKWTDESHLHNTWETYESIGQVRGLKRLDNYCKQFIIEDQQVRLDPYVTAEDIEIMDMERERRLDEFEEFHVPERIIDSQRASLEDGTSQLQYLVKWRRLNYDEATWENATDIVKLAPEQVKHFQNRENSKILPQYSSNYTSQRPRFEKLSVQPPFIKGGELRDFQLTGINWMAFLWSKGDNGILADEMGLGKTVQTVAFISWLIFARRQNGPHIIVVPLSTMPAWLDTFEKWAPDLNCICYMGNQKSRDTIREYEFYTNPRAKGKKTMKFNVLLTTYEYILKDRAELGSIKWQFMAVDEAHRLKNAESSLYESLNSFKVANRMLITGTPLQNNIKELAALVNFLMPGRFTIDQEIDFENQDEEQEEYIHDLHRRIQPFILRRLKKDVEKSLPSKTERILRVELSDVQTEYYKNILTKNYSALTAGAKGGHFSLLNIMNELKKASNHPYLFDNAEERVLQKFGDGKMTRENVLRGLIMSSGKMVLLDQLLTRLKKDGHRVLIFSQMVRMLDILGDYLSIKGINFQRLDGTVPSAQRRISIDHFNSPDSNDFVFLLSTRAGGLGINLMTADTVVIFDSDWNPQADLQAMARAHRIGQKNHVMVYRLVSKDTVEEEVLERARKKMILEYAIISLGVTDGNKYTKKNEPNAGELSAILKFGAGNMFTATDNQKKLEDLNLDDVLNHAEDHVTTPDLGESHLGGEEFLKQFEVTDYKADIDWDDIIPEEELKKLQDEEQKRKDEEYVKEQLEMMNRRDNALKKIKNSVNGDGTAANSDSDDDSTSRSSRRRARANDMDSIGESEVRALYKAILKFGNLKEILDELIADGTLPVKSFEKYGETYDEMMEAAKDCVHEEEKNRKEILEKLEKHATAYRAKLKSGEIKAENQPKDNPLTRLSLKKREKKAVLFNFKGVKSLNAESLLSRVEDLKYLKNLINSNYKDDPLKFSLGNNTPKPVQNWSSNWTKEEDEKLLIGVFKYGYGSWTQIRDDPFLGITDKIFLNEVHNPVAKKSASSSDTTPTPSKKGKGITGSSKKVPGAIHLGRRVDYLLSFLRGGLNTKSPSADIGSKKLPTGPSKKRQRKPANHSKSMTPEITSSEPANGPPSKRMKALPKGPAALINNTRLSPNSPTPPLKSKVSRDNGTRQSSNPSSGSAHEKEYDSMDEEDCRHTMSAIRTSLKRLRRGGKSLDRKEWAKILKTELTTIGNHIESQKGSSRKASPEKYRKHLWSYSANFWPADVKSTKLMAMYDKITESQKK

Chain of Protein translocase subunit SecA (Escherichia coli (strain K12)) (P10408 whole entry): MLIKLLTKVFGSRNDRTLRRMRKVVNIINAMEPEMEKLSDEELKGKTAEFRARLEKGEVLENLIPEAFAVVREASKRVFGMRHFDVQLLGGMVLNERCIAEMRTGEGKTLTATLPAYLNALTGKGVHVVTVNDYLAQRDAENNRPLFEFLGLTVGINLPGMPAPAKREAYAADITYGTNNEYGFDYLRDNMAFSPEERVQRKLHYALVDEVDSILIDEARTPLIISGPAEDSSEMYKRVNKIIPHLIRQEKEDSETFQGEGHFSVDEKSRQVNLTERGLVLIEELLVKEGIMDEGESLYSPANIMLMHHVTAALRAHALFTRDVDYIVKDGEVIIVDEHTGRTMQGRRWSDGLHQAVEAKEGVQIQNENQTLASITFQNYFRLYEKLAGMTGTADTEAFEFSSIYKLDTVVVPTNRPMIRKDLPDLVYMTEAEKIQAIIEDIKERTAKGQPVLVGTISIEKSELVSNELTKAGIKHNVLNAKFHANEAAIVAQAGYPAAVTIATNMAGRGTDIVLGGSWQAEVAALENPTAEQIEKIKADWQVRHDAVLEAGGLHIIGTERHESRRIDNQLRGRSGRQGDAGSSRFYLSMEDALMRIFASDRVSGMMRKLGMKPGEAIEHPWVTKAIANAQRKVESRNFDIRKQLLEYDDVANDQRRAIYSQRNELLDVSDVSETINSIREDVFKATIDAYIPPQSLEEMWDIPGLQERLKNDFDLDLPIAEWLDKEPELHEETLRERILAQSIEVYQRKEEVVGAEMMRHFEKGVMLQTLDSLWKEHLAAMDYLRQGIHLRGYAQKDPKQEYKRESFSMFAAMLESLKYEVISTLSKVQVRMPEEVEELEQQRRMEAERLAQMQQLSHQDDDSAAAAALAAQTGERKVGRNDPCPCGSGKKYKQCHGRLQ
Chain of Sialic acid-binding Ig-like lectin 9 (Homo sapiens) (Q9Y336 whole entry): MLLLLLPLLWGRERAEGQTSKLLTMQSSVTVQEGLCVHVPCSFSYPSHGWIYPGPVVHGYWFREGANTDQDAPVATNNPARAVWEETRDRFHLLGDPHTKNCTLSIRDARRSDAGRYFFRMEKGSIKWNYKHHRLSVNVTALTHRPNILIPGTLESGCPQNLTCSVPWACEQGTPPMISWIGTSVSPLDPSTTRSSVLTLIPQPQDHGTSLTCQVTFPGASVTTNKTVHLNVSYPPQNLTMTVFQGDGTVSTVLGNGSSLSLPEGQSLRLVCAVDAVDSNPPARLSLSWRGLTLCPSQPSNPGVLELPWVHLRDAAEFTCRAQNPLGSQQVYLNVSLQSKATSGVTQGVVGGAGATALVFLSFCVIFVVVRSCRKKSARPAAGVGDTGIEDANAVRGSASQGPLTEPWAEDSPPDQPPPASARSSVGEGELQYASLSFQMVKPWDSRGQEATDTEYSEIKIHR

Structure (SMILES)	Percent Effect [1] [%]	Percent Effect [2] [%]	Percent Effect [3] [%]	Percent Effect [4] [%]	Percent Effect [5] [%]	Percent Effect [6] [%]	Percent Effect [7] [%]	Percent Effect [8] [%]	Percent Effect [9] [%]	Percent Effect [10] [%]	Percent Effect [11] [%]
CSCC[C@H](N)C(=O)NCc1cc2n(n1)CCCN(C(=O)C1CCC1)C2	-0.458	6.94	-3.76	1.43	8.26	-0.442	10.5	-24.3	0	12.8	-3.49
Cc1nnc2n1CCN(Cc1csc(CC(=O)N(C)C)n1)C2	-4.68	10.8	-6.55	9.69	-1.21	-2.03	3.77	9.18	5.94	13.4	0.846
Cc1cc(C)n(C2CCCN(C(=O)C3=NN(C)C(=O)CC3)C2)n1 (configuration not stated)	-0.53	18.9	-18.2	-2.77	5	-12.8	11.9	23.2	8.37	25.9	-9.84
Cc1ccc(CNC(=O)Cn2ncc3c2c(C)nn3C)cc1	0.175	4	4.44	1.31	-6.68	-16.4	10.2	6.77	3.17	7.69	-8.77
COc1ccc(CC(=O)N2CCCC2Cn2cccn2)cc1F (configuration not stated)	-2.59	2.63	-8.2	6.06	-2.52	1.44	2.12	-12.5	-0.493	1.24	-2.17
N#Cc1ccnc(N2CCC(c3nccn3Cc3cscn3)CC2)c1	-1.75	13.3	2.35	5.36	3.8	0	15.5	21.8	4.92	13.6	-7.45
CNC(=O)C1Cn2ccnc2C2(CCN(Cc3cccc(C)n3)CC2)O1 (configuration not stated)	-2.65	2.7	2.26	-4.02	-6.35	-8.6	9.41	0.488	4.32	10.3	0.265
CCc1noc(C2CCCCN2C(=O)c2ccoc2C)n1 (configuration not stated)	-3.77	4	-0.569	3.61	-7.47	-4.05	13.9	-6.22	1.06	5.13	-6.62
Cc1ccsc1C(=O)N1CC(C(=O)N2CCOCC2)C2(CCOCC2)C1 (configuration not stated)	-7	2.6	117	-9.65	-8.38	0.645	13.1	0.0644	-4.23	-8.97	-5.38
O=C(CCC(=O)N1CCCC1c1cccs1)N1CCc2sccc2C1 (configuration not stated)	1.64	-8.11	-5.22	4.27	5	-1.6	3.42	19.6	3.45	3.7	-5.21
CN(C)C(=O)CSc1nnc(CCNC(=O)OC(C)(C)C)o1	-1.89	9.33	6.95	-7.38	-8.64	-13.6	13.9	10.4	-3.17	2.56	-10.9
CCOc1cccc(C(=O)N2CCN(c3nccc(OC)n3)CC2)c1	-7.2	5.26	10.4	-5.48	-7	1.8	6.51	16.4	-1.48	1.24	-2.73
CCc1nc(C2CCCN(C(=O)CCn3ccccc3=O)C2)no1 (configuration not stated)	-2.1	0	-7.52	-0.82	8.08	-1.15	1.34	-13.7	-0.49	0	2.66
CS(=O)(=O)N[C@@H]1CN(C(=O)c2ccccn2)[C@@H]2CCCO[C@@H]21	-5.18	5.41	4.88	2.32	-0.489	2.87	18.4	-7.84	4.32	7.69	-0.379
Cc1nc(C)n(CC2CCCN2CCc2cccs2)n1 (configuration not stated)	-2.28	15.8	3.79	-4.64	7.89	-2.68	25.4	10.2	13.2	-7.32	-11.4
CN(C)CC1(O)CCN(S(=O)(=O)c2ccc(F)cc2)C1 (configuration not stated)	-4.76	20.3	6.17	-4.76	3.36	-3.94	17.3	10.1	5.38	9.09	65.3
COc1ccnc(N2CCN(C(=O)Cc3ccc(C)s3)CC2)n1	-2.28	-2.6	5.06	8.15	2.84	-0.632	13.8	-7.95	9.52	25.9	-9.7
COCC1CN(C(=O)C2=CCCCC2)Cc2cnn(CC3CC3)c21 (configuration not stated)	-1.86	13	2.96	2.46	1.48	-4.52	10.1	18	7.41	16.7	-9.46
N#Cc1ccc(OC2CCN(C(=O)c3ccc4c(c3)OCO4)CC2)nc1	-3.87	13.7	-6.59	16.4	6.07	-0.909	2.13	8.98	3.23	15	-2.59
CC(c1ccco1)N(C)Cc1nc2c(cnn2C)c(=O)[nH]1 (configuration not stated)	-2.49	24.3	-5.7	5.24	3.44	2.77	15.1	11.7	-8.91	28.1	-9.16
Cc1ccc(C(C)N(C)Cc2nc3c(cnn3C)c(=O)[nH]2)cc1 (configuration not stated)	0.32	16.2	-5.9	6.25	1.21	3.88	15.8	21.7	7.92	13.4	-7.48
CC(C)c1nc2n(n1)CC(NCc1nnc(C(C)C)o1)CC2 (configuration not stated)	-2.44	13.5	139	8.12	7.08	-4.81	5.41	10.9	6.4	18.5	-8.46
